Measured values from ChEMBL document CHEMBL4513216, “Probing the Open Global Health Chemical Diversity Library for Multistage-Active Starting Points for Next-Generation Antimalarials” (ACS Infect Dis, 2020).
Screen size: about 65,000 compounds; about 2,100 (3.2%) showed an effect of 50% or more. The median lay at about -52%. The list comes from a sample in which strong results are over-represented; it also holds similar structures and randomly drawn compounds.

Each molecule was assayed on Plasmodium falciparum (assay: Screen against P. falciparum Asexual Blood Stage (ABS), at 5uM). Conditions: tested at 5 uM.
Assay type: functional, Dd2
Work on `Cc1cnn(CC2CCCN2C(=O)Cc2ccc3c(c2)CCO3)c1` (stereo unspecified) yielded an INHIBITION of -48.8%.
With `CN(CCNC(=O)Nc1ccn(C)n1)Cc1ccc(F)cc1` the INHIBITION was -27.6%.
`COc1ccc(-c2cc(N)ccn2)c(OC)c1OC` was tested, and the INHIBITION was -9.16%.
`O=C(NCCO)C1(Cc2ccccc2-c2cccnc2)CCOCC1` showed an INHIBITION of -31.7%.
Molecule `CCOc1ccc(NC(=O)NCCS(=O)(=O)CC)cc1C` has an INHIBITION of 4.65%.
For `CCCc1nc(C[S+]([O-])Cc2cn3cccc(C)c3n2)no1` (stereo unspecified), the INHIBITION was -22%.
With `COc1ccc(C(C)CCNC2CCN(c3ccccn3)CC2)cc1` (stereo unspecified) the INHIBITION was 68.2%.
`CC1CCC(NC(=O)c2nn(C)cc2Br)CC1` (stereo unspecified) was tested, and the INHIBITION was -46.7%.
With `Cc1ccc(CN2CCS(=O)(=O)C(C)(C)C2)cc1C` the INHIBITION was -98.2%.
`CN1CCCc2c1nc1c(c2N)CCC1` gave an INHIBITION of -49.7%.
With `COc1cc(F)ccc1-c1cc(N)ccn1` the INHIBITION was 52.7%.
In the case of `CC(=O)N1[C@H](CN(C)C)C[C@@H]2CN(C(=O)c3occc3C)CC[C@@H]21`, the INHIBITION was 55.3%.
`O=C1CC(CNc2cncc(Cl)n2)c2ccccc2N1` (stereo unspecified) showed an INHIBITION of 66.1%.
With `Cc1ncnc(N2CCCN(c3nc4ccccc4s3)CC2)c1C` the INHIBITION was -442%.
`COc1cc(N2CCCC(CO)(Cc3ccccc3F)C2)ncn1` (stereo unspecified) was tested, and the INHIBITION was -43.6%.
Work on `COc1c(CNC2CCCOc3ccc(F)cc32)c(C(C)C)nn1C` (stereo unspecified) yielded an INHIBITION of 38.8%.
With `COCCN1CCO[C@@H]2CN(C(=O)Cc3ccc(F)cc3)CC[C@@H]2C1` the INHIBITION was 12%.
`CC(=O)N1CCO[C@@H]2CN(Cc3ccccc3F)C[C@@H]2C1` was tested, and the INHIBITION was -77.7%.
With `Oc1ccc(CCC2CCCCN2Cc2noc(C3CC3)n2)cc1` (stereo unspecified) the INHIBITION was -61.9%.
Work on `CC(C)(C)n1ncc2c1CCCC2NCc1cccc2c1OCO2` (stereo unspecified) yielded an INHIBITION of 56.8%.
`Cc1csc(Nc2cc(C3CN(C(C)C)C3)nc(C)n2)n1` gave an INHIBITION of -3.32%.
`CCN1CCCC1CN(CCN(C)C)S(=O)(=O)c1cccc(C#N)c1` (stereo unspecified) gave an INHIBITION of 60.4%.
`Cc1ncc(CN(C)CC(O)c2ccc(Br)cc2)s1` (stereo unspecified) gave an INHIBITION of 22.6%.
In the case of `Cc1cccc2c1OCCCC2NCc1nccn1Cc1ccccc1` (stereo unspecified), the INHIBITION was 63.8%.
Work on `Cc1nc(C)n(CC2CCCN2Cc2nnc(-c3ccco3)o2)n1` (stereo unspecified) yielded an INHIBITION of -53.7%.
Molecule `Cc1ccc(CN(Cc2ccncc2)C2CC(C)(C)NC(C)(C)C2)o1` has an INHIBITION of 66.9%.
Molecule `COc1ccc(C[C@H]2CN(C(=O)C3CC3)CC[C@H]2OC)cc1` has an INHIBITION of 35.6%.
Work on `CCCn1nc2c(cc1=O)CN(c1ncnc3sccc13)CC2` yielded an INHIBITION of -82.2%.
For `CC(C)Oc1ccc(CNC(=O)NCc2ccncc2)cc1F`, the INHIBITION was -9.03%.
Work on `O=c1[nH]c2nc(N3CCSCC3)ncc2c(=O)n1-c1ccc(F)cc1` yielded an INHIBITION of -26.3%.
In the case of `Clc1cccc(C(CNCc2ccccn2)N2CCOCC2)c1` (stereo unspecified), the INHIBITION was 53.1%.
In the case of `COc1cc(OC)nc(N2CCCC(c3nccn3CCN(C)C)C2)n1` (stereo unspecified), the INHIBITION was -23.1%.
`Cc1c(C(=O)NCC2CCS(=O)(=O)C2)cnn1-c1ccccc1` (stereo unspecified) gave an INHIBITION of -29.9%.
With `c1ccc2c(c1)cnn2CCCNC1CCOC2(CCOCC2)C1` (stereo unspecified) the INHIBITION was 68.9%.
Work on `COc1ccccc1C1(CNCc2cccc(C#N)c2)CCOCC1` yielded an INHIBITION of 66.9%.
`CC(=O)N1CCCC(c2ccccn2)C1` (stereo unspecified) gave an INHIBITION of -11.9%.
`Cc1cc(C)n(CC2CCCN2C(=O)c2ccc3c(c2)COC3)n1` (stereo unspecified) showed an INHIBITION of -101%.
For `O=C1CC(c2cccnc2)c2c(sc3c2CCCC3)N1` (stereo unspecified), the INHIBITION was 29.8%.
Work on `Cc1cc(S(=O)(=O)N2CCC(S(C)(=O)=O)C2)ccc1F` (stereo unspecified) yielded an INHIBITION of -22.2%.
`CCOCCC1(C(=O)N2CCCC(c3ncc[nH]3)C2)CCCC1` (stereo unspecified) showed an INHIBITION of -71.1%.
Work on `CCN(C(=O)CN1CCCC1Cc1ccccc1)c1ccccc1` (stereo unspecified) yielded an INHIBITION of 61.3%.
`COc1ccccc1N1CCN(C(=O)c2ccnc(N(C)C)c2)CC1` was tested, and the INHIBITION was 41.8%.
`COc1ccc(CN(C)[C@@H]2COC[C@H]2c2ccc(F)cc2)c(OC)c1` showed an INHIBITION of 9.39%.
`Cc1cc(N2CCCN(c3nc(C)nc(C)c3C)CC2)ccn1` showed an INHIBITION of 58%.
`COCCNc1ncnc2c1CCN(C(=O)CC1CCC(=O)N1)CC2` (stereo unspecified) was tested, and the INHIBITION was -36%.
Molecule `CC(NC(=O)NCCCN(C)S(C)(=O)=O)c1ccc(Cl)cc1` (stereo unspecified) has an INHIBITION of -42.6%.
With `COc1ccc(CN2C[C@@H]3OCCN(C)[C@@H]3C2)cc1` the INHIBITION was -42.1%.
`COc1ncccc1C(=O)N1CC[C@H]2C[C@H](c3ccncn3)O[C@@H]2C1` was tested, and the INHIBITION was -27.7%.
`CCCNCc1cn(C)nc1-c1cccnc1` gave an INHIBITION of -21.6%.
In the case of `O=C(CCNc1ncccn1)N1CCCC(n2cccn2)C1` (stereo unspecified), the INHIBITION was -28.6%.
With `CCC(CC)C(=O)NCC1(NC(C)c2ccccc2)CCOCC1` (stereo unspecified) the INHIBITION was -6.09%.
`CCCC(NC(=O)c1cc(C)c(F)cc1F)c1nnn[nH]1` (stereo unspecified) showed an INHIBITION of -94.1%.
`Cc1ccc(CN2CCN(c3cncc(N(C)C)n3)CC2=O)cc1C` was tested, and the INHIBITION was -30%.
Work on `FC(F)(F)C1CCCn2c(CNCc3ccco3)nnc21` (stereo unspecified) yielded an INHIBITION of -67%.
In the case of `COCCN1CCCCC12CC(=O)N(c1cccc(C#N)c1)C2` (stereo unspecified), the INHIBITION was -132%.
`c1nc(N2CCCC2)cnc1C1CCNCC1` gave an INHIBITION of -135%.
Work on `CCS(=O)(=O)N1CCc2c(COCc3ccncc3)cncc2C1` yielded an INHIBITION of -181%.
In the case of `CC(C)(C)C(=O)N1C[C@H](c2ccsc2)[C@H]2CN(Cc3cccs3)CC[C@H]21`, the INHIBITION was 29.8%.
With `CCc1csc(CNc2cc(C)nc(-c3cccnc3)n2)n1` the INHIBITION was 4.15%.
`Cn1cnc2c1C(COCc1ccccc1)N(Cc1cccnc1)CC2` (stereo unspecified) showed an INHIBITION of 36.7%.
Molecule `Cc1ccnc(NC(=O)CCc2cnn(C)c2C)c1` has an INHIBITION of -26.3%.
`O=C1N[C@@H]2CCN(C(=O)C3CCCC3)[C@@H]2C(=O)N1c1ccc(F)cc1` showed an INHIBITION of 56.1%.
`CCC(=O)N1CCCC1c1nc(N(C)C)ncc1-c1ccc(Cl)cc1` (stereo unspecified) gave an INHIBITION of 19.6%.
`Cc1csc(CN2CC[C@H]3O[C@H](C(=O)Nc4cccnc4)CC[C@H]32)n1` showed an INHIBITION of -18.1%.
`COc1ccc(CN2CCCC(Nc3cccc(F)c3)C2)cc1O` (stereo unspecified) showed an INHIBITION of 63.3%.
`CCc1c(C)sc2ncnc(N3CCN(C4CCOCC4)CC3)c12` gave an INHIBITION of 33.7%.
`O=C(c1cc(Cl)ccc1OC1CCN(C2CCCC2)CC1)N1CCCO1` gave an INHIBITION of 53.5%.
In the case of `NC(=O)C(NC1CCN(CC2CCCCC2)CC1)c1ccccc1` (stereo unspecified), the INHIBITION was -75%.
Work on `CCOC(=O)CNC(=O)NCc1cc(C)n(-c2ccccc2OC)c1C` yielded an INHIBITION of -24.9%.
`O=C(C[C@@H]1COC[C@H]2CN(C3CCCC3)C[C@@H]12)N1CCCCO1` was tested, and the INHIBITION was -31.2%.
In the case of `COc1nccc(N2CC[C@@H](N3CCN(C)CC3)[C@H](O)C2)c1C#N`, the INHIBITION was -50.4%.
With `Cc1nc(CCCNC(=O)Nc2ccc(F)cc2F)n[nH]1` the INHIBITION was -12.9%.
With `CCOCc1cncc2c1CCN(C(=O)c1cscn1)C2` the INHIBITION was -43.3%.
`Cc1ccc(C(CNCc2cnn(C(C)C)c2)N2CCOCC2)s1` (stereo unspecified) gave an INHIBITION of 35.9%.
Molecule `CN(C)CCN1C(=O)CCC12CCN(Cc1cccs1)CC2` has an INHIBITION of 58.2%.
In the case of `CNc1ncc(CN(C)C(=O)CCc2[nH]nc3c2CCCC3)cn1`, the INHIBITION was -74.2%.
With `CN(C)CC(=O)N1CCC2(CC1)CN(c1ncccn1)CCO2` the INHIBITION was 5.56%.
Work on `O=C(c1ccco1)N1CC[C@@H]2O[C@@H](COCCN3CCCC3)CC[C@@H]21` yielded an INHIBITION of -86.1%.
In the case of `Cc1ccc(C)n1C(C)C(=O)N1CCCN(Cc2cscn2)CC1` (stereo unspecified), the INHIBITION was -16.5%.
Work on `COc1ccc(-n2ccc(C(=O)NCCN3CCCC(C)C3)n2)cc1` (stereo unspecified) yielded an INHIBITION of 7.72%.
In the case of `Cc1nc(Nc2nccs2)cc(C2CN(C(C)C)C2)n1`, the INHIBITION was 59.7%.
In the case of `COc1cc(OC)cc(N2CCC(NCc3cc[nH]n3)C2)c1` (stereo unspecified), the INHIBITION was -39.5%.
`CC(C)(C)CC(=O)NCCn1nc(C2CCNC2)c2cccnc21` (stereo unspecified) gave an INHIBITION of -134%.
Molecule `CN(C)C1(CNC(=O)CC=Cc2ccc(F)cc2)CCOCC1` has an INHIBITION of 57.5%.
For `O=C1CC[C@H]2[C@H](CCN2S(=O)(=O)C2CC2)N1CCN1CCCC1`, the INHIBITION was -109%.
`CC(C)(C)c1ncc(C(=O)NCc2ccccc2CN2CCCC2)s1` showed an INHIBITION of -23.4%.
In the case of `CC(C)(C)NC(=O)C1CSCN1C(=O)CCc1ccco1` (stereo unspecified), the INHIBITION was -87.6%.
In the case of `CC(O)CNCc1c[nH]nc1-c1cc2ccccc2o1` (stereo unspecified), the INHIBITION was -15.3%.
`Cc1cc(C)n(CC(=O)NC(Cc2ccsc2)c2ccccn2)c(=O)n1` (stereo unspecified) gave an INHIBITION of -151%.
In the case of `CC(c1ccc(F)cc1F)N1CCN(CCC(=O)NC(N)=O)CC1` (stereo unspecified), the INHIBITION was 64%.
Work on `Cc1ccc(S(=O)(=O)N2CCc3nc(C4CCNCC4)ncc3C2)cc1` yielded an INHIBITION of -51.4%.
With `O=C(Cc1c[nH]c2ccccc12)N1CCC(Nc2cccnn2)CC1` the INHIBITION was -48%.
In the case of `CC(=O)N1CCC(NC(=O)N(C)Cc2c(C)noc2C)CC1`, the INHIBITION was 51.4%.
With `CN1C(=O)CC(c2cnn(C)c2)C12CCN(C(=O)c1cscn1)CC2` (stereo unspecified) the INHIBITION was -21.4%.
For `COCc1nc2ncc3c(=O)n(-c4ccccc4OC)ccc3n2n1`, the INHIBITION was -152%.
`CO[C@H]1CCN(C(=O)Cc2ccccn2)[C@H]1Cc1ccncc1` showed an INHIBITION of -128%.
`Cn1cc(-c2cnc3n2CCC32CCN(S(=O)(=O)C3CC3)CC2)cn1` gave an INHIBITION of -61.5%.
In the case of `CCOC(=O)N1CC(=O)N(Cc2ccc(OC)cc2)CC(O)C1` (stereo unspecified), the INHIBITION was -109%.
In the case of `CCc1ncc(CN2C[C@@H]3C[C@@H](O)CN3C[C@@H]2Cc2ccccc2)cn1`, the INHIBITION was -55%.
`O=C(CCC(F)(F)F)N1CCCC2(CCC(=O)N(CC3CC3)C2)C1` (stereo unspecified) gave an INHIBITION of -7.69%.
`Cc1nc(C)n(CC2CCCN2Cc2ncc(C(C)(C)C)o2)n1` (stereo unspecified) was tested, and the INHIBITION was 61.9%.
